# Source: the supplement of paper PMC6555819
# System: PPARa:RXRa (NR concentration 270 nM, RXRa partner concentration 90 nM)
# Test: PBM binding z-score (relative to random genomic background probes); higher = stronger binding; sequences stand for … in GC…GCGATTGACAGCGTAGAATGAAGG
# Outline: (§1)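 Each nuclear receptor dimer, without ligand, was incubated for 1 h on custom Agilent 4×180K protein-binding microarrays. Binding was detected with antibodies against each partner (one per run), and scanned fluorescence was regression-normalized. The binding z-scores are referenced to random human genomic background probes.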
row,Sequence,PBM binding z-score
1,TCAATGAGGTTAAAGATCAGGGAACGTGGCGTCG,4.25
2,TAGCTTAGGTCATTGGGCCAGTATAGTACGCATC,4.09
3,GGAACCAGGGCAAGTTGATAGCAGAGTTTGATGG,1.54
4,TTACCAAGATGAAGGTCGTTGATCCCTCTGTAGA,1.33
5,TCTTGTAGATCAAGCAGGTTAAGAACGCCTGAGT,0.851
6,TGAATGAGGTTAAAGATCAGGGCACGTGGCGTCG,4.53
7,ATCTCTAGGTAAGACTCCGTTCAGTGAAGAACGC,-0.00199
8,CCAGACAGGTAAAAGGTAACTCAGTCTGGTACGC,2.14
9,TCATATAGGTAAAAGGTGAAATTCGGTGTGGTAA,5.49
10,GGAACGAGGACAAGTTGATAGCAGAGTTTGATGG,0.0298
11,TCGAGTAGGTTTGTCGGGGCATTCAGCCAACATA,0.326
12,GATACAGGGTCAGCTAGAGGCCAGAGTGTGGAAA,4.62
13,TAGCCAAGGTCATGGGCCAGTATACCACGCGAAC,6.11
14,GCTAGTTGGTGAGTAAAAGGTCACACACCGGTCG,4.55
15,CCTACTGGGCCATCAGATCATTGATATCAACGTT,0.662
16,TAGCCTAGGTCATCCGGGCCAGTATAGTGTCGGC,3.48
17,CGTCCAAGGTCAAAGGACAGTGAAGAGATGACGG,5.6
18,TCACGGAGGACACGAAAGGTCAGAGCTCGACATC,3.5
19,AATGCAGGGTCACTAGGCCAGAGTAGGTACGAAT,5.78
20,CGAACTAGGTCATTGGCAGGACAGTGAATAGTAA,4.73

row,Sequence,PBM binding z-score
1,TCATATAGGTAATACAGGTGAAGGTCGGCATCTA,2.28
2,AGAATGAGGTTAAGATCAGTGAAACAGAATACAT,3.6
3,TGAATGAGGTTATAAGATCAGGCAACGTTGCAAA,2.69
4,CGAACGAGGGCATGAGTTGACAGCAAATGCCGAT,1.81
5,CGAACTGGGTCATTGACAGGACAGTGAATAGTAA,4.39
6,GCTGCTAGGCCAACTGATGGTCAGCTAAAGCTCG,-1.2
7,TCTAGTTGGTCACGGAGGTCACACACGACGGGTA,4.01
8,CGTCCAAGGTCAATGCTAGGACAGTGAAAGCATT,5.19
9,CAAACTAGGTCAGAACAGGACAGTGAAGGATGAT,3.34
10,ATCTCTAGGAAACAAGTTCAGTGAAAGAGAGGAC,0.467
11,AGTCAAAGTTCATCTAGGTAACTTAAGATATGCT,4.6
12,TCTAGTTGGTCACGGAGGTCACCCACGACGGGTA,3.67
13,CAAACTAGGTCACGAAAGGTCAATGTCGAATGAC,6.73
14,ATAGACAGGTGAGTGAAGGTAACTCAGCTGGACG,0.437
15,CCCACTGGGCCAAGGTCATTGATCAGTCAAAGCA,3.8
16,ATATGTAGGTTGTCGGGTCATTCAGTTTGCGCAT,3.6
17,ACTAGCAGGCCAAGTTTGGGTCACTTAAACAAAG,1.52
18,GGAACGAGGGCAAGTTGATAGCAGAGTTTGATGG,1.74
19,GCGACTGGAGCATCAGCAGGTTACCATAACTTAA,0.165
20,AATACAGGGTCACAAGGCCAGAGTAGGTACGAAT,5.99

# System: PPARg:RXRa (NR concentration 180 nM, RXRa partner concentration 90 nM)
# Test: as above
# Outline: as §1
row,Sequence,PBM binding z-score
1,TCAATGAGGTTAAAGATCAGGGAACGTGGCGTCG,5.03
2,TAGCTTAGGTCATTGGGCCAGTATAGTACGCATC,2.96
3,GGAACCAGGGCAAGTTGATAGCAGAGTTTGATGG,1.17
4,TTACCAAGATGAAGGTCGTTGATCCCTCTGTAGA,0.406
5,TCTTGTAGATCAAGCAGGTTAAGAACGCCTGAGT,-0.197
6,TGAATGAGGTTAAAGATCAGGGCACGTGGCGTCG,5.69
7,ATCTCTAGGTAAGACTCCGTTCAGTGAAGAACGC,0.087
8,CCAGACAGGTAAAAGGTAACTCAGTCTGGTACGC,3.01
9,TCATATAGGTAAAAGGTGAAATTCGGTGTGGTAA,8.93
10,GGAACGAGGACAAGTTGATAGCAGAGTTTGATGG,0.641
11,TCGAGTAGGTTTGTCGGGGCATTCAGCCAACATA,-0.493
12,GATACAGGGTCAGCTAGAGGCCAGAGTGTGGAAA,3.38
13,TAGCCAAGGTCATGGGCCAGTATACCACGCGAAC,5.96
14,GCTAGTTGGTGAGTAAAAGGTCACACACCGGTCG,3.87
15,CCTACTGGGCCATCAGATCATTGATATCAACGTT,1.01
16,TAGCCTAGGTCATCCGGGCCAGTATAGTGTCGGC,1.95
17,CGTCCAAGGTCAAAGGACAGTGAAGAGATGACGG,5.59
18,TCACGGAGGACACGAAAGGTCAGAGCTCGACATC,1.48
19,AATGCAGGGTCACTAGGCCAGAGTAGGTACGAAT,7.48
20,CGAACTAGGTCATTGGCAGGACAGTGAATAGTAA,7.68

row,Sequence,PBM binding z-score
1,TCATATAGGTAATACAGGTGAAGGTCGGCATCTA,1.83
2,AGAATGAGGTTAAGATCAGTGAAACAGAATACAT,2.38
3,TGAATGAGGTTATAAGATCAGGCAACGTTGCAAA,1.48
4,CGAACGAGGGCATGAGTTGACAGCAAATGCCGAT,1.53
5,CGAACTGGGTCATTGACAGGACAGTGAATAGTAA,6.77
6,GCTGCTAGGCCAACTGATGGTCAGCTAAAGCTCG,-0.468
7,TCTAGTTGGTCACGGAGGTCACACACGACGGGTA,3.79
8,CGTCCAAGGTCAATGCTAGGACAGTGAAAGCATT,3.96
9,CAAACTAGGTCAGAACAGGACAGTGAAGGATGAT,5.81
10,ATCTCTAGGAAACAAGTTCAGTGAAAGAGAGGAC,0.409
11,AGTCAAAGTTCATCTAGGTAACTTAAGATATGCT,6.6
12,TCTAGTTGGTCACGGAGGTCACCCACGACGGGTA,3.23
13,CAAACTAGGTCACGAAAGGTCAATGTCGAATGAC,10.3
14,ATAGACAGGTGAGTGAAGGTAACTCAGCTGGACG,0.69
15,CCCACTGGGCCAAGGTCATTGATCAGTCAAAGCA,4.07
16,ATATGTAGGTTGTCGGGTCATTCAGTTTGCGCAT,2.89
17,ACTAGCAGGCCAAGTTTGGGTCACTTAAACAAAG,0.21
18,GGAACGAGGGCAAGTTGATAGCAGAGTTTGATGG,1.19
19,GCGACTGGAGCATCAGCAGGTTACCATAACTTAA,0.329
20,AATACAGGGTCACAAGGCCAGAGTAGGTACGAAT,7.38
